# Test results reported in PubChem BioAssay AID1159580 (chemical genetic matrix, 2015).
# Where “and” joins values, the source holds several entries; their conditions need not be identical. Identical values can stand only once. Hit rate of the full screen: of about 5,500 compounds, about 2,000 (36%) were called active. Not shown: some 18% with an inconclusive outcome. The list shows a part of the results. A number with no mark means an inactive call. No stated cut-off is given here; in the data, active means normalized growth mostly below about 0.91 (no sharp cut-off); inconclusive means no clear call, values can overlap the other calls; inactive means mostly above about 0.92.
# Experiment: chemical genetic growth profiling, strain panel (AID 1159580);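 further: tested at 20 µM; growth read once vehicle control cultures reached saturation at 30 °C; 1 = growth at the plate median or of vehicle wells; lower values mean less growth of the strain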
# Settings: S. cerevisiae deletion strains, growth OD
smiles,measurement,setting,value
CCC(C)C(=O)O[C@@H]1C[C@@]2(C)[C@H](c3ccoc3)OC(=O)CC23OC2(C)OC34[C@H](OC(=O)C(C)C)[C@@]3(O)[C@@H](OC(=O)C5(C)OC5C)[C@@]5(C)C[C@]3(O)[C@@](C)([C@H]5CC(=O)OC)C14O2 (stereo partly drawn),normalized growth,"locus YAL021C, strain ccr4, active compounds read low",1.03
same,normalized growth,"locus YAL026C, strain drs2, active compounds read low",0.981
same,normalized growth,"locus YAL030W, strain snc1, active compounds read low",0.996
same,normalized growth,"locus YBL061C, strain skt5, active compounds read low",1
same,normalized growth,"locus YBR009C, strain hhf1, active compounds read low",1.02
same,normalized growth,"locus YBR021W, strain FUR4, active compounds read low",1.07
same,normalized growth,"locus YBR023C, strain chs3, active compounds read low",1
same,normalized growth,"locus YBR171W, strain sec66, active compounds read low",0.988
same,normalized growth,"locus YBR229C, strain ROT2, active compounds read low",1.01
same,normalized growth,"locus YBR231C, strain swc5, active compounds read low",0.996
same,normalized growth,"locus YBR279W, strain paf1, active compounds read low",0.995
same,normalized growth,"locus YCL011C, strain gbp2, active compounds read low",1
same,normalized growth,"locus YCL016C, strain dcc1, active compounds read low",1.01
same,normalized growth,"locus YCL029C, strain bik1, active compounds read low",0.994
same,normalized growth,"locus YCL061C, strain MRC1, active compounds read low",1
same,normalized growth,"locus YCL069W, strain vba3, active compounds read low",0.995
same,normalized growth,"locus YCR088W, strain abp1, active compounds read low",0.999
same,normalized growth,"locus YDL005C, strain med2, active compounds read low",1.02
same,normalized growth,"locus YDL035C, strain GPR1, active compounds read low",0.974
same,normalized growth,"locus YDL040C, strain nat1, active compounds read low",0.996
same,normalized growth,"locus YDL074C, strain BRE1, active compounds read low",1.01
same,normalized growth,"locus YDL101C, strain DUN1, active compounds read low",1.03
same,normalized growth,"locus YDL185W, strain tfp1, active compounds read low",1.01
same,normalized growth,"locus YDL192W, strain arf1, active compounds read low",0.987
same,normalized growth,"locus YDR001C, strain nth1, active compounds read low",0.999
same,normalized growth,"locus YDR069C, strain doa4, active compounds read low",0.991
same,normalized growth,"locus YDR101C, strain arx1, active compounds read low",0.977
same,normalized growth,"locus YDR137W, strain rgp1, active compounds read low",0.651 (active)
same,normalized growth,"locus YDR150W, strain NUM1, active compounds read low",1
same,normalized growth,"locus YDR159W, strain sac3, active compounds read low",0.981
same,normalized growth,"locus YDR162C, strain NBP2, active compounds read low",0.993
same,normalized growth,"locus YDR195W, strain ref2",1.03
same,normalized growth,"locus YDR297W, strain sur2, active compounds read low",0.992
same,normalized growth,"locus YDR318W, strain mcm21, active compounds read low",1.01
same,normalized growth,"locus YDR334W, strain swr1, active compounds read low",1
same,normalized growth,"locus YDR335W, strain msn5, active compounds read low",0.997
same,normalized growth,"locus YDR388W, active compounds read low",1.01
same,normalized growth,"locus YDR392W, strain spt3, active compounds read low",0.998
same,normalized growth,"locus YDR502C, strain sam2, active compounds read low",1.03
same,normalized growth,"locus YEL003W, strain gim4, active compounds read low",1
same,normalized growth,"locus YEL037C, strain rad23, active compounds read low",1.01
same,normalized growth,"locus YEL061C, strain CIN8 (second series), active compounds read low",1
same,normalized growth,"locus YEL061C, strain CIN8, active compounds read low",1
same,normalized growth,"locus YER015W, strain faa2, active compounds read low",1.01
same,normalized growth,"locus YER016W, strain bim1, active compounds read low",1
same,normalized growth,"locus YER110C, active compounds read low",1.02
same,normalized growth,"locus YER111C, strain swi4, active compounds read low",0.99
same,normalized growth,"locus YER155C, strain BEM2 (second series), active compounds read low",1.02
same,normalized growth,"locus YER155C, strain BEM2, active compounds read low",1.01
same,normalized growth,"locus YER167W, strain BCK2, active compounds read low",0.995
same,normalized growth,"locus YFR010W, strain ubp6, active compounds read low",1.01
same,normalized growth,"locus YGL078C, strain dbp3, active compounds read low",1.03
same,normalized growth,"locus YGL086W, strain mad1, active compounds read low",1.02
same,normalized growth,"locus YGL167C, strain pmr1, active compounds read low",0.993
same,normalized growth,"locus YGL173C, strain kem1, active compounds read low",0.977
same,normalized growth,"locus YGL227W, strain vid30, active compounds read low",0.992
same,normalized growth,"locus YGL240W, strain doc1, active compounds read low",1
same,normalized growth,"locus YGL248W, strain PDE1, active compounds read low",1.03
same,normalized growth,"locus YGL253W, strain hxk2, active compounds read low",0.986
same,normalized growth,"locus YGR135W, strain pre9, active compounds read low",1.06
same,normalized growth,"locus YGR252W, strain gcn5, active compounds read low",1.15
same,normalized growth,"locus YHR013C, strain ard1, active compounds read low",1.01
same,normalized growth,"locus YHR027C, strain rpn1, active compounds read low",0.996
same,normalized growth,"locus YHR030C, strain SLT2, active compounds read low",1.05
same,normalized growth,"locus YHR079C, strain IRE1 (second series), active compounds read low",1
same,normalized growth,"locus YHR079C, strain IRE1, active compounds read low",1.04
same,normalized growth,"locus YHR094C, strain hxt1, active compounds read low",1.01
same,normalized growth,"locus YHR129C, strain ARP1, active compounds read low",1.02
same,normalized growth,"locus YHR142W, strain chs7, active compounds read low",0.994
same,normalized growth,"locus YHR200W, strain rpn10, active compounds read low",1.03
same,normalized growth,"locus YIL066C, strain RNR3, active compounds read low",0.982
same,normalized growth,"locus YIL073C, strain SPO22, active compounds read low",1
same,normalized growth,"locus YIL125W, strain kgd1, active compounds read low",1
same,normalized growth,"locus YIR030C, strain dcg1, active compounds read low",1
same,normalized growth,"locus YJL092W, strain hpr5, active compounds read low",1.01
same,normalized growth,"locus YJL095W, strain BCK1 (second series), active compounds read low",1.02
same,normalized growth,"locus YJL095W, strain BCK1, active compounds read low",1.06 and 1.02
same,normalized growth,"locus YJL115W, strain asf1, active compounds read low",1.01
same,normalized growth,"locus YJL129C, strain trk1, active compounds read low",0.98
same,normalized growth,"locus YJL134W, strain LCB3, active compounds read low",1
same,normalized growth,"locus YJL154C, strain vps35, active compounds read low",0.993
same,normalized growth,"locus YJL164C, strain tpk1, active compounds read low",0.996
same,normalized growth,"locus YJL166W, strain qcr8, active compounds read low",0.989
same,normalized growth,"locus YJL168C, strain set2, active compounds read low",1.01
same,normalized growth,"locus YJL187C, strain SWE1 (second series), active compounds read low",1.04
same,normalized growth,"locus YJL187C, strain SWE1, active compounds read low",1
same,normalized growth,"locus YJR066W, strain TOR1, active compounds read low",0.979
same,normalized growth,"locus YJR075W, strain HOC1, active compounds read low",1.02
same,normalized growth,"locus YKL009W, strain mrt4, active compounds read low",0.972
same,normalized growth,"locus YKL068W, active compounds read low",1
same,normalized growth,"locus YKL085W, strain MDH1 (second series), active compounds read low",1
same,normalized growth,"locus YKL085W, strain MDH1, active compounds read low",1
same,normalized growth,"locus YKL160W, strain elf1, active compounds read low",0.966
same,normalized growth,"locus YKL190W, strain CNB1, active compounds read low",0.999
same,normalized growth,"locus YKR001C, strain vps1, active compounds read low",0.996
same,normalized growth,"locus YKR026C, strain gcn3, active compounds read low",1
same,normalized growth,"locus YKR091W, strain srl3, active compounds read low",0.996
same,normalized growth,"locus YLL001W, strain dnm1, active compounds read low",1
same,normalized growth,"locus YLL026W, active compounds read low",1
same,normalized growth,"locus YLL041C, strain sdh2, active compounds read low",0.988
same,normalized growth,"locus YLR027C, strain aat2, active compounds read low",1.01
same,normalized growth,"locus YLR039C, strain RIC1, active compounds read low",0.774
same,normalized growth,"locus YLR058C, strain SHM2, active compounds read low",1.01
same,normalized growth,"locus YLR102C, strain apc9, active compounds read low",1.01
same,normalized growth,"locus YLR113W, strain HOG1, active compounds read low",1.01
same,normalized growth,"locus YLR221C, strain rsa3, active compounds read low",0.994
same,normalized growth,"locus YLR258W, strain gsy2, active compounds read low",0.983
same,normalized growth,"locus YLR262C, strain YPT6 (second series), active compounds read low",0.647 (active)
same,normalized growth,"locus YLR268W, strain sec22, active compounds read low",0.958
same,normalized growth,"locus YLR320W, strain mms22, active compounds read low",0.999
same,normalized growth,"locus YLR342W, strain FKS1, active compounds read low",1.01
same,normalized growth,"locus YLR357W, strain rsc2, active compounds read low",1.03
same,normalized growth,"locus YLR370C, strain arc18, active compounds read low",0.996
same,normalized growth,"locus YLR371W, strain rom2, active compounds read low",1.01
same,normalized growth,"locus YLR384C, strain iki3, active compounds read low",1.01
same,normalized growth,"locus YLR418C, strain cdc73, active compounds read low",1.04
same,normalized growth,"locus YML016C, strain PPZ1, active compounds read low",1.01
same,normalized growth,"locus YML032C, strain rad52, active compounds read low",0.98
same,normalized growth,"locus YML120C, strain ndi1, active compounds read low",1.01
same,normalized growth,"locus YML124C, strain tub3, active compounds read low",0.998
same,normalized growth,"locus YMR058W, strain fet3, active compounds read low",1.01
same,normalized growth,"locus YMR078C, strain ctf18, active compounds read low",0.999
same,normalized growth,"locus YMR125W, strain sto1, active compounds read low",1.01
same,normalized growth,"locus YMR129W, active compounds read low",0.99
same,normalized growth,"locus YMR205C, strain PFK2, active compounds read low",0.975
same,normalized growth,"locus YMR223W, strain ubp8, active compounds read low",1.01
same,normalized growth,"locus YMR231W, strain pep5, active compounds read low",0.992
same,normalized growth,"locus YMR307W, strain GAS1, active compounds read low",1.01
same,normalized growth,"locus YNL067W, strain RPL9B, active compounds read low",1.05
same,normalized growth,"locus YNL071W, strain lat1, active compounds read low",1.02
same,normalized growth,"locus YNL128W, strain TEP1, active compounds read low",0.99
same,normalized growth,"locus YNL153C, strain GIM3, active compounds read low",1.07
same,normalized growth,"locus YNL183C, strain NPR1, active compounds read low",0.988
same,normalized growth,"locus YNL209W, strain ssb2, active compounds read low",1.02
same,normalized growth,"locus YNL233W, strain BNI4, active compounds read low",1.04
same,normalized growth,"locus YNL248C, strain rpa49, active compounds read low",1.03
same,normalized growth,"locus YNL250W, strain rad50, active compounds read low",1.05
same,normalized growth,"locus YNL271C, strain bni1, active compounds read low",1.01
same,normalized growth,"locus YNL298W, strain CLA4, active compounds read low",1.02
same,normalized growth,"locus YNL307C, strain MCK1, active compounds read low",1.01
same,normalized growth,"locus YNL322C, strain KRE1 (second series), active compounds read low",1
same,normalized growth,"locus YNL322C, strain KRE1, active compounds read low",1
same,normalized growth,"locus YNR049C, strain mso1, active compounds read low",1.01
same,normalized growth,"locus YNR052C, strain pop2, active compounds read low",1.03
same,normalized growth,"locus YOL012C, strain htz1",0.642
same,normalized growth,"locus YOL147C, strain pex11, active compounds read low",0.999
same,normalized growth,"locus YOR001W, strain rrp6, active compounds read low",1
same,normalized growth,"locus YOR061W, strain CKA2, active compounds read low",0.987
same,normalized growth,"locus YOR069W, strain VPS5, active compounds read low",1
same,normalized growth,"locus YOR070C, strain gyp1, active compounds read low",1.02
same,normalized growth,"locus YOR080W, strain dia2, active compounds read low",1.01
same,normalized growth,"locus YOR083W, strain WHI5, active compounds read low",1.01
same,normalized growth,"locus YOR106W, strain vam3, active compounds read low",0.998
same,normalized growth,"locus YOR136W, strain idh2, active compounds read low",1.01
same,normalized growth,"locus YOR144C, strain elg1, active compounds read low",0.998
same,normalized growth,"locus YOR184W, strain ser1, active compounds read low",0.971
same,normalized growth,"locus YOR231W, strain MKK1, active compounds read low",0.991
same,normalized growth,"locus YOR265W, strain rbl2, active compounds read low",0.984
same,normalized growth,"locus YOR270C, strain vph1, active compounds read low",0.777 (active)
same,normalized growth,"locus YOR290C, strain snf2, active compounds read low",1
same,normalized growth,"locus YOR316C, strain cot1, active compounds read low",0.999
same,normalized growth,"locus YPL051W, strain arl3, active compounds read low",0.983
same,normalized growth,"locus YPL055C, strain LGE1, active compounds read low",0.979
same,normalized growth,"locus YPL078C, strain atp4, active compounds read low",0.992
same,normalized growth,"locus YPL106C, strain sse1, active compounds read low",1.06
same,normalized growth,"locus YPL240C, strain hsp82, active compounds read low",1
same,normalized growth,"locus YPL241C, strain CIN2, active compounds read low",0.983
same,normalized growth,"locus YPL256C, strain CLN2, active compounds read low",1.04
same,normalized growth,"locus YPR119W, strain clb2, active compounds read low",1.01
same,normalized growth,"locus YPR141C, strain kar3, active compounds read low",1.01
same,normalized growth,"locus YPR163C, strain tif3, active compounds read low",1.01
same,normalized growth,"locus YPR167C, strain met16, active compounds read low",1.01
same,normalized growth,"strain wtn01, active compounds read low",0.982
